Results from publication PMC5540273 (PLoS ONE, 2017).

Tested on: MST1R
Details: concentration: 1 μM, replicates: in singlicate; n = 1
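Note: KINOMEscan kinase panel screen.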

Row | Compound | %Inh [%]
1 | N#CC1(c2cccc(C(=O)Nc3cccc(Oc4ccc5nc(NC(=O)C6CC6)sc5n4)c3)c2)CC1 | 0
2 | O=C(Nc1n[nH]c2nc(-c3ccccc3)ccc12)C1CC1 [SB-708999] | 0
3 | CC(C)c1nc(-c2cccc(NS(=O)(=O)c3c(F)cccc3F)c2)c(-c2ccnc(Nc3ccc(N4CCOCC4)nc3)n2)s1.Cl [GSK1723980] | 17
4 | Cl.Cl.NCC(NC(=O)c1cc(-c2cccnc2)c(-c2ccnc3[nH]ccc23)s1)c1ccccc1 (stereo not shown) [GSK1323434] | 84
5 | COC(=O)Nc1nc2cc(Oc3ccc(NC(=O)Nc4cccc(SC)c4)cc3)ccc2[nH]1.Cl [GW697999] | 29
6 | O=C(Nc1n[nH]c2nc(-c3ccccc3O)ccc12)C1CC1 [SB-711880] | 10
7 | O=C(Nc1n[nH]c2cc(-c3cccs3)ccc12)C1CC1 [SB-731284] | 0
8 | O=C(Nc1c(F)cccc1F)c1cc(C(=O)c2ccccc2F)c[nH]1 [GSK1326180] | 0
9 | Cc1ccc(Nc2ccnc(Nc3ccc(C)c(F)c3)n2)cc1O.Cl [GW582868] | 18
10 | COc1cccc(-c2nc(-c3ccccc3)[nH]c2-c2ccncc2)c1 [SB-610250] | 23
11 | CCn1cnc2c(NCc3ccccc3)ncnc21 [SKF-96418] | 0
12 | Cl.Cl.NC(CNC(=O)c1cc(Br)c(-c2ccnc3[nH]ccc23)s1)c1ccccc1 (stereo not shown) [GSK1322949] | 5
13 | CN(c1ccc(F)c(NC(=O)c2cccc(OC(C)(C)C#N)c2Cl)c1)c1ccc2nc(NC(=O)C3CC3)sc2n1 | 5
14 | Fc1cc(Cl)ccc1Nc1ccnc2cc(-c3ccc(CN4CCOCC4)o3)ccc12 [GW560109] | 0
15 | COc1cc(Nc2ccnc3cc(-c4ccncc4)ccc23)cc(OC)c1OC.Cl [GW494610] | 41
16 | Cc1ccc(O)cc1Nc1ccnc2cc(-c3ccc(CN4CCCCC4)o3)ccc12 [GW557777] | 5
17 | Nc1ncc(-c2ccc3nccc(-c4ccncc4)c3c2)cc1S(=O)(=O)N1CCCCC1 [GSK1693850] | 35
18 | COc1ccc(C)c(Nc2ccnc(Nc3ccc(-c4cnc[nH]4)cc3)n2)c1.Cl [GW784041] | 0
19 | Fc1cc(Cl)ccc1Nc1ccnc2cc(-c3ccc(CN4CCSCC4)o3)ccc12 [GW560106] | 31

Row | Compound | %Inh [%]
20 | Cc1ccc(NC(=O)c2ccnc(N3CCCCC3)c2)cc1-c1ccc(C(=O)NCC2CC2)cc1 [GW775610] | 4
21 | CCOc1nccc(-c2c(-c3ccc(F)cc3)ncn2C2CCNCC2)n1 [SB-249175] | 0
22 | O=C(O)C(F)(F)F.O=c1[nH]ccc2nc(N[C@@H]3CCNC3)nc(Nc3ccc4c(c3)S(=O)(=O)CC4)c12 [GSK2181306] | 1
23 | c1ccc(Oc2ccc(Nc3ccnc4cc(-c5ccc(CN6CCCCC6)o5)ccc34)cc2)nc1 [GW567143] | 29
24 | Cc1ccc(C)c(NC(=O)Nc2ccc(C)c(-c3ccc(C(=O)Nc4ccncc4)cc3)c2)c1 [GSK1398473] | 26
25 | Cn1cc(-c2cnc(N)c3c(-c4ccc5c(c4)CCN5C(=O)Cc4ccccc4)csc23)cn1 [GSK2593074] | 12
26 | O=C(O)C(F)(F)F.O=c1[nH]ccc2nc(N[C@@H]3CCNC3)nc(Nc3cc(Cl)cc(Cl)c3)c12 [GSK2188764] | 11
27 | Cl.O=C(Nc1ccc(Oc2ccc3[nH]c(NC(=O)c4ccco4)nc3c2)cc1)Nc1cc(C(F)(F)F)ccc1F [GW683134] | 41
28 | Cc1cccc(Nc2nc(NCCN)ncc2C(N)=O)c1 [GSK1292139] | 14
29 | CC(C)NCC(Cc1ccccc1)NC(=O)c1cc(Br)c(-c2ccnc3[nH]ccc23)s1.Cl.Cl (stereo not shown) [GSK1383281] | 43
30 | Nc1cccc(-c2ccc3c(N)n[nH]c3c2)c1 [GSK2193613] | 26
31 | COc1cc(Nc2nccc(N3CCC(NS(=O)(=O)c4ccc(NC(C)=O)cc4)CC3)n2)cc(OC)c1OC [GSK1379825] | 13
32 | Cc1nn2c(=O)cc(N3CCO[C@H](C)C3)nc2n1Cc1cccc(Cl)c1Cl [GSK2373693] | 0
33 | CN1CCN(Cc2ccc(NC(=O)Nc3ccc(N(C)c4ccnc(Nc5ccc(CS(C)(=O)=O)cc5)n4)cc3)cc2)CC1.Cl [GW827654] | 92.7
34 | COC(=O)Nc1nc2ccc(Oc3ccc(CC(=O)Nc4cc(C(F)(F)F)ccc4F)cc3)cc2[nH]1 [GW680903] | 34
35 | COc1ccc(C2=C(Nc3cccc(O)c3)C(=O)NC2=O)cc1 [SB-390766] | 100
36 | CN(C)c1ncnc2nc[nH]c12 [SKF-31736] | 0
37 | Cc1cc(-c2ccnc(Nc3cccc(C#N)c3)n2)cc(C)c1O [GSK1440913] | 0
